An excerpt weighted towards active compounds, which were near 2% of everything screened.
IL-2 act = activates IL-2 in a cell-based reporter assay; IL-2 activation reporter assay, cell-based qHTS; stimulated with anti-CD3/CD4/CD28 beads; in transgenic mouse T cells; activation, % (series mostly up to about 46 µM); hit rate 0.065% among 360,000; AID 652025; in the data active = activation above about 50%; inconclusive = mostly about 30% to 49%; also: 0% is about no effect
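Unstimulated transgenic mouse T cells; 60-min compound exposure; bead-based TCR/CD4/CD28 stimulation; 18 h culture, 37 degrees C; dual fluorescence (EGFP, DsRed) plate cytometry.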
NPSR antagonist = blocks cAMP signaling of the human neuropeptide S receptor; Potency, µM (top dose mostly 38.3 µM), for inactives: at the highest dose activity change, negative = inhibition, hits mostly inhibitors; CHO-NPSR cells, cAMP TR-FRET, antagonist mode; hit rate 1% among 220,000; Q6W5P4; also: potency is read from the fitted curve at half-maximal effect; % is scaled to controls: 0 for no effect and ±100 for the full control effect; nearly all actives have a fitted effect of over 50% in size
Target sequence (Q6W5P4 whole entry, looked up): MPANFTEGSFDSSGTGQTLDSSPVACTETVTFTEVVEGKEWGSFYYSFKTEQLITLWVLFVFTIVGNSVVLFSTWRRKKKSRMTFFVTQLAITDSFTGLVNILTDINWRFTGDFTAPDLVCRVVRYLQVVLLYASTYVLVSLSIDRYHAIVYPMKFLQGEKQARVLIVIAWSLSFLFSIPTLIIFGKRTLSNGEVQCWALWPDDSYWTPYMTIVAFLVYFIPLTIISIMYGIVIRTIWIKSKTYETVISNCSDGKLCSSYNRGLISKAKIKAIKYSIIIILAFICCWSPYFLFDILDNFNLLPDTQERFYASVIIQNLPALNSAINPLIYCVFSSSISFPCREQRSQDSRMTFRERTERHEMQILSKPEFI
ClpP mod = qHTS Assay for Activators of ClpP. purified B. subtilis ClpP, FRET peptide cleavage, 20 min. Potency, µM (doses to about 57.5 µM), inactives show at the top dose activity change, negative = active. hit rate 1.9% among 340,000; active = well fitted falling curve with a large enough effect; inconclusive = small, poorly fitted or top-dose-only effect; inactive = no such curve, though single readings can be large or run the other way; also: potency is read from the fitted curve at half-maximal effect; the source files actives as falling curves though it sought activators and does not explain the sign; nearly all actives have a fitted effect of over 65% in size
Target sequence (P80244 whole entry, looked up): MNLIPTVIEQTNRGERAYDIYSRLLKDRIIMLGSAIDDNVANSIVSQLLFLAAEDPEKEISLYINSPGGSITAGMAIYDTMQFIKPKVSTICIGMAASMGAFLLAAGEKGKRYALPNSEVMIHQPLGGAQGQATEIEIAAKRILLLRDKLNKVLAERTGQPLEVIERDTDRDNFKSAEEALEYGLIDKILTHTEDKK
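Buffer: 100 mM Tris/HCl pH8, 100 mM KCl, 0.05% low protease BSA, 2.5% glycerol, 0.01% Tween-20. ClpP 10 microg/mL final; 20 min RT; delta FRET normalized to ADEP and DMSO controls.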
PKM2 act = PKM2 (human) enzyme activation | hit rate 0.34% among 260,000 | AID 1631 | Potency, µM (highest dose often 57.5 µM), for the others: top-dose activation, most hits filed as activators | purified PKM2, Kinase-Glo ATP luminescence, activation; response scale: 0% is enzyme alone, no compound; also: potency is read from the fitted curve at half-maximal effect; % is scaled to controls: 0 for no effect and ±100 for the full control effect; nearly all actives have a fitted effect of over 55% in size
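hPK-M2, >95% pure; 0.1 mM ADP / 0.5 mM PEP final; imidazole pH7.2 buffer w/ 7 mM MgCl2, 50 mM KCl; 1 h RT; Kinase-Glo lum. Intermediate enzyme activity for dual inhibitor/activator qHTS.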
Numbers without * were called inactive; ? = inconclusive; . = no result shown; [ ] = dose if it differs, or a comment. Unless noted, calls follow the shape of the dose curve; as a rule, active = well fitted curve in the direction sought with a large enough effect; inconclusive = small, poorly fitted or top-dose-only effect, or another doubt; inactive = no such curve, though single readings can be large; an effect the other way counts as inactive or inconclusive.

SMILES	IL-2 act	NPSR antagonist	ClpP mod	PKM2 act
Cc1cccc2[nH]c3c(N4CCN(C(=O)c5ccco5)CC4)ncnc3c12	1	-13%[46.1 µM]	32µM*	28%
CCOC(=O)C1CCCN(c2nc3c(S(=O)(=O)c4ccc(Br)cc4)nnn3c3ccsc23)C1 (stereo unspecified)	.	.	11µM*	.
Cc1ccc(S(=O)(=O)NCCCCCC(=O)Nc2ccccc2C)cc1	1	-5%	2%	-1%
O=C(OCn1ncc(Br)c(Br)c1=O)c1ccccc1Cl	-3	2.5µM*	0%	1%
CS(=O)(=O)Nc1ccccc1C(=O)NCC1(N2CCCCC2)CCCCC1	1	.	.	-2%
CCCCNc1oc(-c2ccc(COc3ccc(OC)cc3)o2)nc1C#N	.	.	28µM*	.
CCOc1ccc(NC(=O)Cn2c(=O)n(Cc3nc(-c4ccccc4)no3)c(=O)c3cc4c(cc32)OCO4)cc1	.	.	25µM*	.
CCOC(=O)c1c(C)[nH]c(C)c1C(=O)CSc1nc2ccccc2c(=O)n1-c1ccccc1C	-3	-30%	28µM*	8%
O=C(O)c1cc([N+](=O)[O-])ccc1NCc1cccnc1	1	.	-2%	-11%
O=C(Nc1cc(Cl)ccc1-n1cncn1)c1ccccc1OC(F)F	-1	.	.	.
Cc1ccc(-c2nc3scc(CCNS(=O)(=O)c4ccc(F)c(C)c4)n3n2)cc1	.	.	2%	.
Fc1ccc(NC(=S)NCCc2ccccc2)c(F)c1F	-3	-16%[46.1 µM]	-10%	6%
Oc1c(C(c2ccccc2Cl)N2CCCC2)ccc2cccnc12 (stereo unspecified)	-4	10µM*	-1%	-2%
N#Cc1cccc(NC(=O)c2cc3c(s2)-c2ccc(Cl)cc2SC3)c1	.	.	-7%	.
COc1ccc(CNc2oc(-c3ccc(COc4ccc(OC)cc4)o3)nc2C#N)cc1	.	.	22µM*	.
CC(C)NC(=O)/C(C#N)=C/c1ccc(N(C)C)o1	0	13µM*	0%	1%
Cc1ccc(Cl)cc1NC(=O)COC(=O)CN1C(=O)C2CCCCC2C1=O (stereo unspecified)	0	.	1%	.
CCOC(=O)c1cc(OC(=O)c2ccc(Cl)cc2)n(-c2ccccc2)n1	.	.	-9%	.
COc1ccc2[nH]c(=O)c(CN(C(=O)C3CCCO3)c3ccc(C)cc3)cc2c1 (stereo unspecified)	0	-4%[46.1 µM]	28µM*	0%
COc1ccc(Cc2nc3c4c(ncn3n2)Oc2ccc3ccccc3c2C4c2ccc(OC)c(OC)c2)cc1 (stereo unspecified)	2	0%	13µM*	1%
CCOc1ccc(S(=O)(=O)N2CCN(C(=S)NCc3ccco3)CC2)cc1	-1	1%	?	14µM*
Cc1cc2c(c(N)n1)c(=O)oc1ccccc12	0	-9%[46.1 µM]	40µM*	-6%
CCC1CCCCN1C(=S)NCc1ccccc1 (stereo unspecified)	0	-14%[46.1 µM]	1%	-21%
COc1cc(-c2cc(NC=O)c3ncc(-c4cccc(C(F)(F)F)c4)n3c2)cc(OC)c1OC	0	.	?	.
CC(=O)c1cccc(NC(=O)C(OC(=O)/C=C/c2ccc3c(c2)OCO3)c2ccccc2)c1 (stereo unspecified)	-3	-20%[46.1 µM]	28µM*	1%
SMILES	IL-2 act	NPSR antagonist	ClpP mod	PKM2 act
O=C(Nc1ncn[nH]1)c1cc(S(=O)(=O)Nc2ccc(Cl)cc2)ccc1Cl	2	10%	-2%	0%
COC(=O)c1[nH]c2cccc(OC)c2c1NC(=O)CCN1CCC(C)CC1	-3	-21%[46.1 µM]	25µM*	11%
Cc1ccc(-n2c(Cl)c(Cl)nc(Cl)c2=O)cc1	-5	10µM*	-4%	-10%
Cc1ccc(C(=O)Nc2ccc(Nc3ccccc3)cc2)cc1C	0	.	.	.
CCOc1ccc(-c2cc(C(=O)N3CCN(c4cc(Cl)ccc4C)CC3)c3ccccc3n2)cc1	.	.	-9%	.
CSc1nc(NCCOCCO)c2sc3nc(-c4ccco4)c4c(c3c2n1)CCC4	0	-22%[46.1 µM]	-15%	22µM*
CC(=O)NN1C(=O)c2ccc(Oc3ccc4c(c3)C(=O)N(NC(C)=O)C4=O)cc2C1=O	.	21%	.	0%
COC(=O)CN(c1ccccn1)S(=O)(=O)c1ccccc1	1	-4%[46.1 µM]	11µM*	-8%
CC(=O)Nn1c(-c2ccccc2)cc2ccccc21	-4	-15%[46.1 µM]	14µM*	-2%
COCCCn1c(C(=O)N2CCOCC2)cc2c(=O)n3cccc(C)c3nc21	0	.	28µM*	.
CCN1CCn2c3c(c4cc(Cl)ccc42)CCCC31 (stereo unspecified)	0	-13%[46.1 µM]	16µM*	-3%
O=C(NCCCc1ccccc1)c1nn(-c2ccccc2)nc1CO	.	.	-14%	.
CC1CCN(C(=O)c2cc3c(=O)n4ccccc4nc3s2)CC1	0	.	.	.
CCOC(=O)c1ccc(-c2ccc(N3C(c4ccsc4)=Cc4ccc(F)cc4C3c3c[nH]c4ccc(C#N)cc34)cc2)cc1F (stereo unspecified)	1	.	-10%	.
O=C(COC(=O)C1=NN(c2ccccc2)C(=O)CC1)NCc1ccccc1Cl	0	.	28µM*	.
CCOC(=O)CSc1nnc(-c2ccoc2C)n1-c1ccc(C)cc1	1	-15%[46.1 µM]	0%	1%
O=C(Nc1cccc(-c2nc3ncccc3o2)c1)c1cc2ccccc2o1	-2	?	-2%	-3%
Cc1cccc2c(N=Nc3ccccc3)c(O)[nH]c12	257*	.	-2%	.
O=C(NCc1ccccc1Cl)c1cnc(N2CCOCC2)c2ccccc12	.	.	-6%	.
COCCN(C(=O)COC(=O)COc1ccc2c(c1)CCC2)c1c(N)n(Cc2ccccc2)c(=O)[nH]c1=O	-3	.	1%	.
Cc1cc2n(n1)C(c1c[nH]c3ccccc13)Nc1ccccc1-2 (stereo unspecified)	0	-18%[46.1 µM]	22µM*	-1%
Cc1ccccc1Cn1ccc(NC(=O)c2nn(C)cc2[N+](=O)[O-])n1	-1	14%	28µM*	-6%
ClC(Br)=C(n1cnc2ccccc21)n1cnc2ccccc21	-2	-24%[46.1 µM]	25µM*	-1%
Cc1cccc(S(=O)(=O)c2c(N)n(-c3ccccc3)c3nc4ccccc4nc23)c1	-4	-35%	14µM*	22%
NS(=O)(=O)c1ccc(NC(=O)CN(C(=O)C(F)(F)F)C2CCCC2)cc1	0	.	-1%	.
CCc1ccc(-n2nc(CO)c(C(=O)NCCCc3ccccc3)n2)cc1	.	.	28µM*	.
CCC(C)NC(=O)CCCCCn1c(=O)[nH]c2cc(OC)c(OC)cc2c1=O (stereo unspecified)	0	-3%[46.1 µM]	28µM*	-4%
CCC1CCCN1Cn1cnc2c([nH]c3ccccc32)c1=O (stereo unspecified)	-3	10%[46.1 µM]	25µM*	-7%
O=C(CN1CCN(C(=O)c2ccccc2)CC1)Nc1cccc(S(=O)(=O)N2CCCC2)c1	0	.	-1%	.

Assay outcomes: PubChem, National Center for Advancing Translational Sciences (NCATS)
